How the values were obtained:
Assay type in all cases: functional
[1] = system: Plasmodium falciparum; test: GSK_TCMDC: Inhibition of Plasmodium falciparum 3D7 in whole red blood cells, using parasite LDH activity as an index of growth. Test compounds present at 2uM
[2] = system: Plasmodium falciparum; test: GSK_TCMDC: Inhibition of Plasmodium falciparum Dd2 in whole red blood cells, using parasite LDH activity as an index of growth. Test compounds present at 2uM
[3] = system: HepG2; test: GSK_TCMDC: Percent inhibition of human HepG2 cell line. Test compounds present at 10uM.

SMILES	Inhibition [1] [%]	Inhibition [2] [%]	Inhibition [3] [%]
COc1c(C)cc(I)cc1CNCCCNc1cc(=O)c2ccccc2[nH]1	84	0	0
COCCN1CCC(CN(C)CC(C)(C)c2nc(-c3ccc(Cl)c(O)c3)c(-c3ccncc3)[nH]2)CC1.Cl	94	10	0
COc1ccc(-c2cccc(NC(=O)c3cccc(C#N)c3)c2)cc1CNC(C)C.O=C(O)C(F)(F)F	100	51	22
COc1ccc2nc(-c3cc(-c4ccc(NC(C)=O)cc4)cnc3N)[nH]c2c1	93	73	55
CN(C)c1ccc(-c2ccc(C(=O)NC3CCN(Cc4ccc(C(C)(C)C)cc4)CC3)s2)cc1.O=C(O)C(F)(F)F	95	59	35
CCOc1cc(C)ccc1N1CCN(CCCCNC(=O)c2ccc(NC(=O)c3ccc(Cl)cc3)cc2)CC1.Cl	100	46	19
CCc1cn2c3c(cc(C(=O)N[C@@H](Cc4ccccc4)[C@H](O)CNCCOC)cc13)N(C)S(=O)(=O)CC2.O=CO	98	56	7
CCCOc1cc(Cc2cnc(N)nc2N)cc(OC)c1OC	85	1	21
COc1cc2ccccc2c(CNCCCCCCNCc2c(OC)c(OC)cc3ccccc23)c1OC.CS(=O)(=O)O	95	89	100
Cc1c(Cl)cccc1S(=O)(=O)N1CCCCC(c2ccc(C(F)(F)F)cc2)=N1	86	91	15

Source: ChEMBL document CHEMBL1157539, “Thousands of chemical starting points for antimalarial lead identification” (Nature, 2010)
